Results reported in PubChem BioAssay AID1910 (Broad Institute, 2009).
Screen size: about 300,000 compounds; about 950 (0.32%) were called active. What follows is part of a selection rich in actives, with near analogues and random picks from the rest. A number with no mark means an inactive call.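 Rule for the calls: active = mean activation of at least 10% of the iron chelator positive control signal, with at least half of replicates also reaching 10%; inconclusive = mean and replicate majority disagree about reaching 10%; inactive = mean and most replicates under 10%.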

Experiment: hypoxia response element reporter activation – cell-based, U2OS HRE-luciferase, luminescence, primary screen (AID 1910)
Settings: stronger effect = higher value, screened at 7.5 µM (by protocol), normalized: DMSO 0%, desferrioxamine 100%

SMILES | activation
CCN1/C(=C\c2ccc3ccccc3[n+]2CC)Sc2cc(C)ccc21 | 16.3% (active)
COc1ccc(NC(=O)CN(C)C(=O)c2n[nH]c3ccccc23)cc1 | 2.08%
COc1ccccc1CCNC(=O)C(=O)NCCC1CCCCN1S(=O)(=O)c1cccs1 (configuration not stated) | 0.0341%
O=C(CCCCO)c1ccc(O)c(Cl)c1 | -0.731%
COc1ccc(NC(=O)CCCC(=O)c2ccccc2)cc1 | 0.37%
Cc1cc(Oc2ccccc2)nc(N2CCOCC2)n1 | 686% (active)
COc1ccc(C(=O)Nc2ccc(C(=O)NCC3CCCO3)cc2)c(OC)c1OC (configuration not stated) | -3.72%
CN1CCCC(OC(=O)COc2ccc(Br)cc2)C1 (configuration not stated) | -0.189%
Cc1cccc(CCNC(=O)Cn2ncc3c([nH]c4ccc(C)cc43)c2=O)c1 | 67.3% (active)
CCOc1ccccc1NS(=O)(=O)c1cc2c3c(c1)C(C)C(=O)N3CCC2 (configuration not stated) | -0.238%
CC1CC(C)CN(CCCNC(=O)Cn2ncc3c([nH]c4ccccc43)c2=O)C1 (configuration not stated) | -0.555%
c1ccc(NCc2cccc3ccccc23)nc1 | -34.2%
COc1ccc(-c2cc(C(F)(F)F)nc(SCC(=O)Nc3ccc4c(c3)OCO4)n2)cc1OC | -1.49%
Cc1cccc(C(=O)OC(C)CN2CCCC2)c1 (configuration not stated) | 15% (active)
Cc1cc(Nc2ccc(Cl)cc2)nc(N2CCOCC2)n1 | 0.664%
CS(=O)(=O)n1nc(-c2ccccc2)nc1NCc1ccco1 | 16.1% (active)
O=C(Nc1ccc(S(=O)(=O)Nc2ncccn2)cc1)c1cncc(Br)c1 | -1.84%
Cc1nc2ccccc2nc1N/N=C/c1ccc(O)cc1O | 15.9% (active)
CC(NC(=O)c1cc(-c2ccccc2)on1)c1ccccc1 (configuration not stated) | 0.0998%
CCOC(=O)C1CCN(C(=O)COC(=O)C2CCN(S(=O)(=O)c3ccc4c(c3)OCCO4)CC2)CC1 | 0.496%
CCS(=O)(=O)Nc1cc(C(=O)OC)ccc1C(=O)OC | -0.124%
COc1ccc(N2CC(C(=O)NCCN3C(=O)S/C(=C\c4cccnc4)C3=O)CC2=O)c(OC)c1 (configuration not stated) | 0.0693%
CCOC(=O)c1ccc(NC(=O)c2c(NCc3ccccc3)[nH]c(=O)[nH]c2=O)cc1 | 0.835%
COCCNC(=S)N(CCc1c(C)[nH]c2ccc(C)cc12)Cc1cccnc1 | 0.573%
Cc1nc(-c2ccc(F)cc2)c(CC(=O)Nc2cc(S(=O)(=O)N3CCCCC3)ccc2C)s1 | -0.206%
Cc1ccc(Cl)cc1NC(=O)c1ccccn1 | 1.23%
COc1ccc2c(c1)CCNC2Cc1ccc(OC)c(O)c1 (configuration not stated) | 0.872%
